Measurements from PubChem BioAssay (Tox21).
“And” between values parts separate entries of the source, which are not always exact repeats. Equal values may be shown once. Inconclusive results are not listed. The source made the active and inactive calls. Unless noted, calls come from the whole dose curve; as a rule, active = well fitted curve in the direction sought with a large enough effect in the repeat runs; inconclusive = weak or mixed curves; inactive = no such curve, though single readings can be large; an effect the other way counts as inactive or inconclusive.

Experiments:
[1] = qHTS assay to test for compound auto fluorescence at 535 nm (green) in HEK293 cells (AID 720680)
[2] = qHTS assay to test for compound auto fluorescence at 460 nm (blue) in HEK293 cell free culture (AID 720681)
Procedure, shortened: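 Compounds were added to cell-free DMEM with 10% FBS and fluorescence read directly. The blue channel used 405 nm excitation and 460 nm emission, with triamterene as the reference fluorophore.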

[3] = qHTS assay to test for compound auto fluorescence at 590 nm (red) in HEK293 cell free culture (AID 720683)
Procedure, shortened: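 Cell-free wells of DMEM with 10% FBS received compound, and intrinsic fluorescence was read at excitation/emission 540/590 nm. Values expressed as equivalence to Rose Bengal sodium.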

[4] = qHTS assay to test for compound auto fluorescence at 590 nm (red) in HepG2 cell free culture (AID 720684)
Procedure, shortened: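 Rose Bengal sodium served as the reference for red signal. Test compounds were dispensed into serum-containing MEM (10% FBS) without cells, and plates were read at 540/590 nm.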

[5] = qHTS assay to test for compound auto fluorescence at 460 nm (blue) in HepG2 cell free culture (AID 720685)
Procedure, shortened: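 Cell-free plates of MEM plus 10% FBS received 23 nL compound or DMSO vehicle; blue-channel (405/460 nm) intensity scored against triamterene as reference fluorophore.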

[6] = qHTS assay to test for compound auto fluorescence at 535 nm (green) in HepG2 cell free culture (AID 720686)
[7] = qHTS assay to test for compound auto fluorescence at 460 nm (blue) in HepG2 cells (AID 720687)
Procedure, shortened: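 HepG2 cells in MEM with 10% FBS, attached overnight at 37 C, were exposed to compound or DMSO for 1 hr at 37 C, 5% CO2. Blue fluorescence was read at 405/460 nm, with triamterene as reference fluorophore.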

[8] = biological target: Glucocorticoid receptor (Homo sapiens) (UniProt P04150); assay: qHTS assay to identify small molecule antagonists of the glucocorticoid receptor (GR) signaling pathway (AID 720692; active = well fitted inhibition curve with a large enough effect in the signal ratio in the repeat runs, not every such curve was filed as active; the % refers to the signal ratio; note: potency is the fitted concentration of half-maximal effect)
Chain of Glucocorticoid receptor (Homo sapiens) (P04150 whole entry, looked up): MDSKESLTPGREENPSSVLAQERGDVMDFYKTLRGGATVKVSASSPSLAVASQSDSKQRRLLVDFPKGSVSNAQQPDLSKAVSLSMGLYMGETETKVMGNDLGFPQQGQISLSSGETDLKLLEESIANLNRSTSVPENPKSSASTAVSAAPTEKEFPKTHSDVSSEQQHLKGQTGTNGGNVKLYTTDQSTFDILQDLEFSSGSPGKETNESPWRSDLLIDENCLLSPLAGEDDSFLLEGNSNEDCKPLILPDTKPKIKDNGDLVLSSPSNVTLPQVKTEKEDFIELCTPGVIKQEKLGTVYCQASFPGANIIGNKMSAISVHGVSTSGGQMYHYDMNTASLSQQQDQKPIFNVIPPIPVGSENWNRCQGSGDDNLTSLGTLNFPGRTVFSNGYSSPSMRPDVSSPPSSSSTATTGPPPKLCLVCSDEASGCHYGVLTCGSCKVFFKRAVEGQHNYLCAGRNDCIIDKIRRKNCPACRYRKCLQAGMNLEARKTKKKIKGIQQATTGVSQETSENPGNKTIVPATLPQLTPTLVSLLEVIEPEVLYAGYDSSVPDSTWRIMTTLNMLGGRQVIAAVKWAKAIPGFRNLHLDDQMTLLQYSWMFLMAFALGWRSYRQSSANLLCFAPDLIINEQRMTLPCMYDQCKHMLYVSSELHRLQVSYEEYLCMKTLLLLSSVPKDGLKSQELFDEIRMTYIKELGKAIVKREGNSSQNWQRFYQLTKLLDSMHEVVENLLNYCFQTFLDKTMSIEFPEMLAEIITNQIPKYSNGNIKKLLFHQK
Procedure, shortened: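 In a 1536-well cell format, compounds were added 4 h after seeding GR-bla HeLa cells, together with dexamethasone at 5 nM final; reporter activity was measured by FRET-substrate fluorescence following 18 h at 37 C.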

[9] = qHTS assay to identify small molecule antagonists of the glucocorticoid receptor (GR) signaling pathway - cell viability counter screen (AID 720693); note: nearly all actives have a fitted effect of over 55% in size; note: potency is the fitted concentration of half-maximal effect
[10] = qHTS assay to identify small molecule antagonists of the androgen receptor (AR) signaling pathway - cell viability counter screen (AID 743033; note: nearly all actives have a fitted effect of over 45% in size; note: potency is the fitted concentration of half-maximal effect)
[11] = qHTS assay to identify small molecule antagonists of the androgen receptor (AR) signaling pathway using the MDA cell line - cell viability counter screen (AID 743041; note: nearly all actives have a fitted effect of over 45% in size; note: potency is the fitted concentration of half-maximal effect)
Procedure, shortened: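 Cytotoxicity counter screen: MDA-kb2 AR-luc cells, compound + R1881, 16 h, 37C, 0% CO2; CellTiter-Fluor added at 15.5 h, fluorescence read after 30 min.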

[12] = qHTS assay to identify small molecule antagonists of the thyroid receptor (TR) signaling pathway - cell viability counter screen (AID 743064); note: nearly all actives have a fitted effect of over 50% in size; note: potency is the fitted concentration of half-maximal effect
Procedure, shortened: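 Viability of T3-stimulated (1 nM final) GH3.TRE-Luc cells is measured by CellTiter-Fluor fluorescence after 23.5 h compound exposure at 37 °C plus 30 min reagent incubation.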

[13] = qHTS assay for identifying genotoxic compounds that show differential cytotoxicity against isogenic chicken DT40 cell lines with known DNA damage response pathways - wild type cell line (AID 743012); note: nearly all actives have a fitted effect of over 60% in size; note: potency is the fitted concentration of half-maximal effect
Procedure, shortened: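 Viability of DNA repair-proficient chicken DT40 cells was assessed by CellTiter-Glo luminescence following 40 h compound exposure at 37 C/5% CO2.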

[14] = qHTS assay for identifying genotoxic compounds that show differential cytotoxicity against isogenic chicken DT40 cell lines with known DNA damage response pathways - Rev3 mutant cell line (AID 743014); note: nearly all actives have a fitted effect of over 55% in size; note: potency is the fitted concentration of half-maximal effect
[15] = qHTS assay for identifying genotoxic compounds that show differential cytotoxicity against isogenic chicken DT40 cell lines with known DNA damage response pathways - Rad54/Ku70 mutant cell line (AID 743015); note: nearly all actives have a fitted effect of over 60% in size; note: potency is the fitted concentration of half-maximal effect
[16] = biological target: Glucocorticoid receptor (Homo sapiens) (UniProt P04150); assay: qHTS assay to identify small molecule agonists of the glucocorticoid receptor (GR) signaling pathway (AID 720691; active = well fitted activation curve with a large enough effect in the signal ratio in the repeat runs, not every such curve was filed as active; the % refers to the signal ratio); settings: GR-bla HeLa, beta-lactamase reporter ratio, 18 h; activation: at 62.4 µM (top of the series)
Procedure, shortened: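 Compounds in DMSO, alongside positive controls, were added to GR-bla HeLa reporter cells and incubated 18 h at 37 C; GRE-driven beta-lactamase was detected by fluorescence after 2 h with FRET substrate at room temperature.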

[17] = biological target: Androgen receptor (Homo sapiens) (UniProt P10275); assay: qHTS assay to identify small molecule antagonists of the androgen receptor (AR) signaling pathway using the MDA cell line (AID 743042; note: nearly all actives have a fitted effect of over 55% in size; note: potency is the fitted concentration of half-maximal effect)
Chain of Androgen receptor (Homo sapiens) (P10275 whole entry, looked up): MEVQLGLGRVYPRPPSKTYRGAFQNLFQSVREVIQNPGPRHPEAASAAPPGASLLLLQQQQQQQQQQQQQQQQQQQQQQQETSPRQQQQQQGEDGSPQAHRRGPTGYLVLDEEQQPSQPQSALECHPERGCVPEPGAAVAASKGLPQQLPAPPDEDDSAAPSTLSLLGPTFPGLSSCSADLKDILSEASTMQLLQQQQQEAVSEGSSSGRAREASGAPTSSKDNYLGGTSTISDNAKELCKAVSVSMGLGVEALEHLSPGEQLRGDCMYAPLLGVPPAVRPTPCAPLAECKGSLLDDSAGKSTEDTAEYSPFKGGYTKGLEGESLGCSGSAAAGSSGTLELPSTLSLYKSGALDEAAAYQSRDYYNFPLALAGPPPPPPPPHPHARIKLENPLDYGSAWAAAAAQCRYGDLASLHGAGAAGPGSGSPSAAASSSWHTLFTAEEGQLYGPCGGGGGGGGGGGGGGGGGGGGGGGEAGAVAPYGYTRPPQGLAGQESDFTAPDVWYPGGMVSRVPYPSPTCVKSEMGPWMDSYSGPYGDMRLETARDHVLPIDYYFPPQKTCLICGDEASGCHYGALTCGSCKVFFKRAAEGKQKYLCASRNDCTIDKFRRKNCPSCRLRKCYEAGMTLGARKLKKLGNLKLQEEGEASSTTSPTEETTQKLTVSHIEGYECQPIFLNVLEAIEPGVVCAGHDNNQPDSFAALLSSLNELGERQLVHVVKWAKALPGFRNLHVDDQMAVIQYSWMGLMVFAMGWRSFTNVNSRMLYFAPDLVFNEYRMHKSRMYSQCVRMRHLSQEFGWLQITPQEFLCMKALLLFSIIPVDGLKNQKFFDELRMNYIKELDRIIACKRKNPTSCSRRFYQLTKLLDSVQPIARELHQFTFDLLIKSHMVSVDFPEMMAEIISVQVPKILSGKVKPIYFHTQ
Procedure, shortened: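 MDA-kb2 breast carcinoma cells carrying MMTV-luciferase (AR/GR responsive) were co-treated with compounds and the agonist R1881 for 16 h at 37C. Inhibition read as ONE-Glo luminescence; CellTiter-Fluor fluorescence measured in parallel for cytotoxicity.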

[18] = biological target: Androgen receptor (Homo sapiens) (UniProt P10275); assay: qHTS assay to identify small molecule agonists of the androgen receptor (AR) signaling pathway using the MDA cell line (AID 743040; note: nearly all actives have a fitted effect of over 20% in size)
Procedure, shortened: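 Luciferase read-out, ONE-Glo, 30 min RT. Cells: MDA-kb2 AR-luc, MMTV promoter with AR and GR response elements. Compound exposure 16 h, 37C, 0% CO2, after 5 h pre-incubation. qHTS agonist mode.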

[19] = qHTS assay to test for compound auto fluorescence at 535 nm (green) in HEK293 cell free culture (AID 720682)
Procedure, shortened: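 DMEM + 10% FBS, cell-free; cpd or DMSO pinned in; Ex485/Em535 read; output as fluorescein-equivalent signal.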
% is set by controls: 0 for no effect and ±100 for the full control effect.

CN1[C@@H]2CC[C@H]1CC(OC(=O)C(CO)c1ccccc1)C2 (stereo partly drawn)
inactive: Potency [1] | Potency [2] | Potency [3] | Potency [4] | Potency [5] | Potency [6] | Potency [7] | Potency [8] | Potency [9] | Potency [10] | Potency [11] | Potency [12]

COc1cccc(CCc2ccccc2OCC(CN(C)C)OC(=O)CCC(=O)O)c1 (stereo not drawn)
inactive: Potency [1] | Potency [2] | Potency [3] | Potency [4] | Potency [5] | Potency [6] | Potency [7] | Potency [9] | Potency [10] | Potency [11]
active: Potency [13] 8.41 µM | Potency [14] 10.6 µM | Potency [15] 11.9 µM | Potency [12] 23.7 µM

O=C(Oc1ccccc1)c1cccc(C(=O)Oc2ccccc2)c1
active: Potency [14] 72.3 µM | Potency [15] 67 µM
inactive: Potency [1] | Potency [2] | Potency [3] | Potency [4] | Potency [5] | Potency [6] | Potency [7] | Potency [16] | Potency [9] | Potency [10] | Potency [11] | Potency [17]

COc1cc(C=C2CCC/C(=C\c3ccc(O)c(OC)c3)C2=O)ccc1O
inactive: Potency [1] | Potency [2] | Potency [3] | Potency [4] | Potency [5] | Potency [6] | Potency [7] | Potency [18]
active: Potency [9] 23.9 µM | Potency [13] 8.41 µM | Potency [14] 11.9 µM | Potency [15] 9.44 µM | Potency [17] 21.1 µM | Potency [12] 7.5 µM

c1cc(OCC2CO2)cc(OCC2CO2)c1 (stereo not drawn)
inactive: Potency [1] | Potency [2] | Potency [3] | Potency [4] | Potency [5] | Potency [6] | Potency [7] | Potency [16] | Potency [11]
active: Potency [14] 0.0763 µM | Potency [15] 1.36 µM | Potency [12] 19.2 µM

C=CC(=O)OCCOCC(CC)(COCCOC(=O)C=C)COCCOC(=O)C=C
active: Potency [8] 22.8 µM | Potency [14] 4.51 µM | Potency [15] 5.06 µM | Potency [10] 22.8 µM
inactive: Potency [1] | Potency [2] | Potency [3] | Potency [4] | Potency [5] | Potency [6] | Potency [7] | Potency [12]

CCCCOc1ccc(C(=O)CCN2CCCCC2)cc1
active: Potency [13] 0.717 µM | Potency [14] 1.27 µM | Potency [15] 1.01 µM | Potency [11] 10.6 µM | Potency [12] 5.07 µM
inactive: fluorescence, % of fluorescein [1] 0.0036% [at 18.6 µM] | fluorescence, % of fluorescent control [2] 0.0618% [at 18.6 µM] | fluorescence, % of fluorescent control [3] -0.0248% [at 18.6 µM] | fluorescence, % of Rose Bengal [4] -0.355% [at 18.6 µM] | fluorescence, % of fluorescent control [5] 0.0259% [at 18.6 µM] | fluorescence, % of fluorescein control [6] 0.0663% [at 18.6 µM] | fluorescence, % of fluorescent control [7] -0.165% [at 18.6 µM] | Potency [9]

c1cc2c3c(c1)ccc1cccc(c13)C2
inactive: Potency [1] | Potency [2] | Potency [3] | Potency [4] | Potency [5] | Potency [6] | Potency [7] | Potency [9] | Potency [13] | Potency [11]

COc1cc(C(C)C)c2c(c1)S(=O)(=O)N(COc1cc(=O)n3cccc(OCCN4CCCCC4)c3n1)C2=O
inactive: fluorescence, % of fluorescein [1] -0.188% [at 18.6 µM] | fluorescence, % of fluorescent control [2] -0.0582% [at 18.6 µM] | fluorescence, % of fluorescent control [3] 0.355% [at 18.6 µM] | fluorescence, % of Rose Bengal [4] -0.164% [at 18.6 µM] | fluorescence, % of fluorescent control [5] -0.155% [at 18.6 µM] | fluorescence, % of fluorescein control [6] -0.0973% [at 18.6 µM] | fluorescence, % of fluorescent control [7] 0.0401% [at 18.6 µM] | Potency [9] | Potency [11]
active: Potency [8] 10.4 µM | Potency [13] 13 µM | Potency [14] 16.4 µM | Potency [15] 13 µM

Cc1cccc(Br)c1
inactive: Potency [2] | Potency [19] | Potency [3] | Potency [4] | Potency [5] | Potency [6] | Potency [7] | Potency [16] | Potency [8] | Potency [9] | Potency [13] | Potency [14] | Potency [15] | Potency [10] | Potency [11] | Potency [12]

N#CSCSc1nc2ccccc2s1
active: Potency [8] 24.5 µM | Potency [13] 0.864 µM | Potency [14] 0.969 µM | Potency [15] 0.969 µM | Potency [10] 13.8 µM | Potency [12] 1.54 µM
inactive: Potency [2] | Potency [19] | Potency [3] | Potency [4] | Potency [5] | Potency [6] | Potency [7]

CC(CN(C)C)CN1c2ccccc2CCc2ccccc21 (stereo not drawn)
inactive: fluorescence, % of fluorescent control [2] 0.133% [at 18.6 µM] | fluorescence, % of fluorescent control [3] 0.264% [at 18.6 µM] | fluorescence, % of Rose Bengal [4] 0.0079% [at 18.6 µM] | fluorescence, % of fluorescent control [5] 0.118% [at 18.6 µM] | fluorescence, % of fluorescein control [6] -0.0071% [at 18.6 µM] | fluorescence, % of fluorescent control [7] -0.0977% [at 18.6 µM] | Potency [9] | Potency [10] | Potency [11]
active: Potency [14] 12.7 µM | Potency [12] 4.52 µM

Clc1ccc(C(Cn2ccnc2)OCc2c(Cl)cccc2Cl)c(Cl)c1 (stereo not drawn)
inactive: fluorescence, % of fluorescent control [2] -0.0423% [at 18.6 µM] | activity change [19] -0.0265% [at 18.6 µM, active compounds read high] | fluorescence, % of fluorescent control [3] -0.276% [at 18.6 µM] | fluorescence, % of Rose Bengal [4] -0.46% [at 18.6 µM] | fluorescence, % of fluorescent control [5] 0% [at 18.6 µM] | fluorescence, % of fluorescein control [6] 0.0431% [at 18.6 µM] | fluorescence, % of fluorescent control [7] 0.116% [at 18.6 µM] | Potency [10] | Potency [18] | Potency [11] | Potency [17]
active: Potency [13] 11.4 µM | Potency [14] 12.7 µM | Potency [15] 11.4 µM

CC1=C(/C=C/C(C)=C/C=C/C(C)=C\C=O)C(C)(C)CCC1
inactive: Potency [2] | Potency [19] | Potency [3] | Potency [4] | Potency [5] | Potency [6] | Potency [7] | Potency [11]
active: Potency [13] 14.5 µM | Potency [14] 14.5 µM | Potency [15] 13 µM | Potency [10] 29.3 µM | Potency [12] 25.8 µM

CN(C)CCCN1c2ccccc2CCc2ccccc21
inactive: Potency [2] | Potency [3] | Potency [4] | Potency [5] | Potency [6] | Potency [7] | Potency [9] | Potency [11]
active: Potency [13] 13.3 µM and 8.63 µM | Potency [14] 23.7 µM and 9.69 µM | Potency [15] 29.8 µM and 9.69 µM | Potency [12] 5.96 µM
